Screen size: about 340,000 compounds; about 3,300 (0.97%) were called active. Not shown: some 9% with an inconclusive outcome. Calls come from the whole dose curve; as a rule, active = well fitted inhibition curve with a large enough effect; inconclusive = small, poorly fitted or top-dose-only effect, or effect the other way; inactive = flat fitted curve, though single readings scatter. Some of the results follow.
assay: qHTS Assay for Modulators of miRNAs and/or Inhibitors of miR-21; settings: HeLa miR-21-FLuc reporter, luciferase luminescence, 48 h; actives lower the signal; note: nearly all actives have a fitted effect of over 55% in size
Outline: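 Using DMEM plus 10% FBS, HeLa miR-21-FLuc cells are incubated with test compounds (final up to about 40uM) for 48 hours; firefly luciferase signal is then imaged following reagent-mediated lysis.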
Potency is the fitted concentration of half-maximal effect.

Potency, active:
C/C(CC(=O)NC(C)(C)C)=N\NC(=O)c1ccco1 6.56 µM, Cc1occc1C(=O)N/N=C/c1cnn(C)c1C 13.1 µM, C/C(=N\NC(=O)c1ccco1)c1ccc(-c2ccccc2)cc1 2.93 µM, Cc1occc1C(=O)NNC(=S)Nc1ccccc1C(F)(F)F 8.26 µM, Cc1occc1C(=O)N/N=C/c1cccc2ccccc12 2.07 µM, Cc1occc1C(=O)NNC(=O)c1ccccc1C(=O)O 1.17 µM, C/C(=N/NC(=O)c1ccoc1C)c1ccc(N2CCOCC2)cc1 0.927 µM, O=[N+]([O-])c1ccccc1-c1cc(-c2ccccc2O)n[nH]1 2.07 µM, c1nc(NCCN2CCOCC2)c2c3c(sc2n1)CCCCC3 16.5 µM, Cc1ccc(O)c(NC(=O)c2cc(-c3cccs3)on2)c1 4.65 µM, O=C(Nc1cc(Cl)ccc1O)c1cc(-c2ccco2)on1 16.5 µM, Cc1ccc(O)c(NC(=O)c2cc(-c3ccco3)on2)c1 13.1 µM, Cc1ccc(O)c(NC(=O)c2cc(-c3ccccc3)on2)c1 2.61 µM, Cc1cc(NCc2ccccn2)ccc1Br 9.27 µM, CC(C)(C)c1ccc(-c2nc(C#N)c(NCc3ccncc3)o2)cc1 4.14 µM, COc1ccc(-c2nc(C#N)c(NCCCn3ccnc3)o2)cc1OC 16.5 µM, COc1ccc(-c2nc(C#N)c(NCc3ccc(C)cc3)o2)cc1OC 7.36 µM, COc1ccc(-c2nc(C#N)c(NCCc3ccccc3)o2)cc1 9.27 µM, COc1ccc(-c2nc(C#N)c(NCCc3ccccc3)o2)cc1OC 2.93 µM, CCC(=O)Nc1cccc(OCc2cc(=O)n3cc(C)ccc3n2)c1 6.56 µM, Cc1csc2ncc(C(=O)Nc3ccc4c(c3)OCCO4)c(=O)n12 0.208 µM, O=C(Nc1ccc2c(c1)OCCO2)c1cnc2n(c1=O)CCS2 1.47 µM, COc1cccc(-c2noc(-c3ccoc3C)n2)c1 6.56 µM, COc1ccc(-c2noc(-c3ccoc3C)n2)cc1 2.07 µM, Cc1ccc(/C=N/Nc2ncnc3nc[nH]c23)cc1 0.826 µM, Cc1ccc(NC(=O)Nc2ncnc3nc[nH]c23)cc1 2.93 µM, Cc1ccc(/C=N/Nc2nnc(Cl)c3ccccc23)cc1 0.414 µM, CCc1ccc(/C=N/Nc2ncnc3nc[nH]c23)cc1 0.656 µM, Cc1cccc(/C=N/NC(=O)c2ccc(Br)cc2)c1 18.5 µM, COc1ccc(NC(=S)NNC(=O)c2cccs2)cc1 7.36 µM, CCN(CC)c1ccc(NC(=S)NC(=O)c2cccs2)cc1 2.33 µM, O=C(NNC(=S)Nc1ccccc1)c1cccs1 2.07 µM, Cc1ccc(-n2ncc3c(Nc4cccc(C)c4C)ncnc32)cc1 2.07 µM, CCOc1ccccc1Nc1ncnc2c1cnn2-c1ccc(C)cc1 5.21 µM, CCc1ccccc1Nc1ncnc2c1cnn2-c1ccc(Cl)cc1 6.56 µM, COc1nc(-c2ccccc2)ccc1-c1noc(C)n1 7.36 µM, CCOc1ccccc1-c1nc(-c2ccc(C)nc2OC)no1 3.69 µM, COc1ccccc1-c1nc(-c2ccc(C)nc2OC)no1 3.29 µM, COc1nc(C)ccc1-c1noc(-c2cccs2)n1 1.85 µM, CCOc1ccc(-c2nc(-c3ccccc3C)no2)cc1 0.826 µM, O=C(/C=C/c1c(F)cccc1Cl)Nc1nc2ccccc2[nH]1 5.21 µM, O=C(/C=C/c1c(F)cccc1Cl)Nc1ncccn1 3.29 µM, NC(=O)c1ccccc1NC(=O)/C=C/c1c(Cl)cccc1Cl 2.93 µM, S=C(Nc1ccc2[nH]ccc2c1)NC1CCCCC1 4.14 µM, Cc1cccn2cc(-c3c[nH]c4ccccc34)nc12 13.1 µM, O=C(c1cc(COc2ccc(F)cc2F)on1)N1CCOCC1 14.7 µM, O=C(c1cc(COc2ccc(F)cc2Cl)on1)N1CCCCCC1 4.14 µM, O=C(c1cc(COc2ccc(F)cc2F)on1)N1CCSCC1 5.85 µM, O=C(c1cc(COc2ccc(F)cc2Cl)on1)N1CCSCC1 6.56 µM, O=C(c1cc(COc2c(F)cccc2F)on1)N1CCCCCC1 7.36 µM, Cc1ccc(C)c(N2CCN(c3cnn(-c4nc5ccccc5s4)c(=O)c3Cl)CC2)c1 0.927 µM, O=c1c(Cl)c(N2CCN(c3ccc(F)cc3)CC2)cnn1-c1nc2ccccc2s1 3.29 µM, O=C(/C=C/c1ccccc1)NC1CC2CCC1C2 (centres undefined) 7.36 µM, Cc1cc(-c2ccc(N3CCOCC3)cc2)nc2ccccc12 3.29 µM, NC(=O)CC1C(=O)N(c2ccccc2)C(=S)N1NC(=O)c1ccc(Br)cc1 (centres undefined) 7.36 µM, COc1cccc(C(=O)NN2C(=S)N(c3ccccc3)C(=O)C2CC(N)=O)c1 (centres undefined) 6.56 µM, COc1ccccc1-c1nnc(-c2ccc(N3CCOCC3)cc2)o1 7.36 µM, COc1ccc(-c2nnc(-c3ccccc3)o2)cc1OC 3.69 µM, COc1ccc(-c2nnc(-c3ccc(Br)o3)o2)cc1OC 14.7 µM, CCOc1ccc(-c2nnc(-c3cccs3)o2)cc1OCC 6.56 µM, c1csc(-c2nc(-c3ccc(-c4ccon4)s3)no2)c1 0.329 µM, COc1ccc(-c2noc(-c3cccs3)n2)cc1OC 0.826 µM, CN(C)c1ccc(-c2nnc(-c3cccs3)o2)cc1 0.117 µM, COc1ccc(CCN(C)C(=O)CCc2nnc(-c3ccccc3)o2)cc1OC 4.65 µM, COc1ccc(-c2nnc(-c3cccs3)o2)cc1OC 2 µM, CCOc1ccc(-c2nnc(-c3ccco3)o2)cc1OCC 16.5 µM, COc1ccccc1NC(=O)c1csc2c1CCC(C)C2 (centres undefined) 5.85 µM, COc1cccc(C(=O)Nc2cc3c(cc2Cl)OCCCO3)c1 0.826 µM, Nc1ccccc1C(=O)N/N=C1\C2CN3CCN(C2)CC1(c1ccccc1)C3 7.36 µM, O=C(O)c1cc(N/N=C/c2c(O)ccc3ccccc23)ccc1Cl 2.07 µM, Oc1ccc(/C=N/Nc2ccc(C(F)(F)F)cn2)cc1O 10.4 µM, O=C(NCc1ccccc1)c1cccc(COc2cc(Cl)ccc2Cl)c1 7.36 µM, CCOC(=O)c1ccc(-c2ccc3c(c2)CCC3)nc1C 1.85 µM, Cc1nnc(SCc2nc3ccccc3s2)n1-c1ccccc1 16.5 µM, Cc1c(/C=C/C(=O)c2ccccc2O)cnn1C 3.69 µM, Fc1ccccc1Nc1nc2ccccc2o1 0.521 µM, CCOC(=O)c1c(C)oc2c1c(C(c1ccccc1)N1CCOCC1)c(O)c1ccccc12 (centres undefined) 3.69 µM, Cc1ccc(Nc2nc(N)c([N+](=O)[O-])c(NCCO)n2)cc1C 13.1 µM, CC1CCc2sc3nc(N4CCN(CCO)CC4)n4ncnc4c3c2C1 (centres undefined) 13.1 µM, COc1ccc(NC(=O)n2ncc3cc(Cl)ccc32)cc1OC 8.26 µM, CC(=O)c1ccc(NS(=O)(=O)c2cccc(C)c2)cc1 11.7 µM, CN(N=Nc1ccc([N+](=O)[O-])cc1)c1ccccc1 4.14 µM, Clc1ccc(-n2ncc3c(NCc4ccccn4)ncnc32)cc1 5.85 µM, O=c1n(Cc2ccccc2Cl)nc2n1-c1ccccc1SC2 10.4 µM, CCCc1ccc(OCc2ccc(C(=O)OC)o2)c(OC)c1 7.36 µM, O=C(CNC(=O)c1ccc(F)cc1)c1ccc(Cl)cc1 3.69 µM, Cc1[nH]c2ccccc2c1/C=N/Nc1cccc(C(=O)O)c1 7.36 µM, Fc1ccc(/C=N/Nc2ncnc3nc[nH]c23)cc1F 4.14 µM, C/C(=N\Nc1ccc(Cl)c(C(=O)O)c1)c1ccc2c(c1)OCO2 11.7 µM, Nc1nc(CSC(=S)N2CCCCC2)nc(Nc2ccccc2)n1 11.7 µM, O=C(/C=C/c1ccc(-c2ccc(F)cc2)o1)N1CCCC1 5.85 µM, COc1cc2c(cc1OC)CN(c1ccc(F)cc1[N+](=O)[O-])CC2 13.1 µM, Cc1cccc2c1-c1sc(C(=O)Nc3ccccc3C(N)=O)cc1CO2 0.165 µM, Cc1cc(C(=O)Nc2sc3c(c2C#N)CCC(C)C3)cs1 (centres undefined) 0.736 µM, O=C(O)c1cc(N/N=C/C(Cl)=C/c2ccccc2)ccc1Cl 0.233 µM, COc1cc(SC)ccc1C(=O)Nc1ncc(Cl)cc1Cl 1.85 µM, CC(C)OC(=O)CSc1nc(N)c(C#N)cc1C#N 5.85 µM, COCc1cc(C)nc2sc(C(=O)Nc3ccccc3O)c(N)c12 13.1 µM, CC1(C)CC(=O)c2cnc(N3CCc4ccccc43)nc2C1 1.85 µM, Fc1ccccc1Nc1nc2c(s1)CCc1ccccc1-2 0.464 µM, CC(=O)C(/C=N/c1cc(-c2ccc(C)cc2)nn1-c1ccccc1)=C(\C)O 1.47 µM, COc1ccc(/C=N/n2c(N)nc3ccccc32)cc1OC 16.5 µM, O=C(COc1ccccc1Cl)Nc1cccnc1 6.56 µM, O=C(CC12CCC(CC1)C2)NCc1ccc2c(c1)OCO2 16.5 µM, CCc1cccc(C)c1NC(=O)Cn1nc(C)n2cccc2c1=O 4.65 µM, CCOC(=O)c1c(C)[nH]c(N=Nc2ccccc2)c1C 7.36 µM, Cc1cc2ncn(C(=O)N3CCC(C)CC3)c2cc1C 10.4 µM, COc1ccc(/C(N)=N/OC(=O)c2ccco2)cc1OC 1.85 µM, COc1ccc(Nc2oc(-c3ccc(OC)cc3)nc2C#N)cc1 2.93 µM

From PubChem BioAssay AID2289 (National Center for Advancing Translational Sciences (NCATS), 2010)
